PubChem BioAssay (NCATS)
Results filed as inconclusive are left out. The source made the active and inactive calls. Calls come from the whole dose curve; as a rule, active = well fitted curve in the direction sought with a large enough effect; inconclusive = small, poorly fitted or top-dose-only effect, or another doubt; inactive = no such curve, though single readings can be large; an effect the other way counts as inactive or inconclusive.

Experiments:
[1] = Quantitative High-Throughput drug screen in 47 multiple myeloma cell lines against the NCATS MIPE library collection: INA6_PLB cell viability assay (AID 1918965; note: nearly all actives have a fitted effect of over 55% in size)
Method in brief: (§1)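 Viability readout: CellTiter-Glo luminescence following 5 min room-temperature incubation with reagent. Prior exposure: 48 h, 37C, humidified 5% CO2, 500 cells per well.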

[2] = Quantitative High-Throughput drug screen in 47 multiple myeloma cell lines against the NCATS MIPE library collection: H1112_PLB cell viability assay (AID 1918967; note: nearly all actives have a fitted effect of over 30% in size)
Method in brief: (§2)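 qHTS of the MIPE 4.0 collection: 500 myeloma cells/well, 48 h drug exposure at 37C in 5% CO2, then CellTiter-Glo for 5 min at room temperature before luminescence reading.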

[3] = Quantitative High-Throughput drug screen in 47 multiple myeloma cell lines against the NCATS MIPE library collection: KMS27_JCRB cell viability assay (AID 1918970); settings: KMS27 myeloma cells, CellTiter-Glo ATP viability, 48 h; viability (% of DMSO): at 45.8 µM (top of the series); note: nearly all actives have a fitted effect of over 30% in size
Method in brief: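 Myeloma cells (500 per well) were exposed to MIPE 4.0 compounds for 48 h at 37 °C, 5% CO2; viability was read as ATP luminescence with CellTiter-Glo, normalized to DMSO-only (100%) and media-only (0%) wells.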

[4] = Quantitative High-Throughput drug screen in 47 multiple myeloma cell lines against the NCATS MIPE library collection: KMS12BM_JCRB cell viability assay (AID 1918971); note: nearly all actives have a fitted effect of over 35% in size
Method in brief: (§3)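 Myeloma cells (500 per well) were exposed to MIPE 4.0 compounds by pin transfer and incubated 48 hours at 37C, 5% CO2. Viability was read as ATP by CellTiter-Glo luminescence, normalised to DMSO (100%) and media-only (0%) wells.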

[5] = Quantitative High-Throughput drug screen in 47 multiple myeloma cell lines against the NCATS MIPE library collection: KMS12PE_JCRB cell viability assay (AID 1918972); note: nearly all actives have a fitted effect of over 30% in size
Method in brief: as §1

[6] = Quantitative High-Throughput drug screen in 47 multiple myeloma cell lines against the NCATS MIPE library collection: MMM1_PLB cell viability assay (AID 1918976); note: nearly all actives have a fitted effect of over 35% in size
Method in brief: (§4)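 Cells were exposed to library compounds for 48 hours, after which ATP was measured by CellTiter-Glo. Signal was taken as median relative luminescence units.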

[7] = Quantitative High-Throughput drug screen in 47 multiple myeloma cell lines against the NCATS MIPE library collection: OCIMY1_PLB cell viability assay (AID 1918979); note: nearly all actives have a fitted effect of over 35% in size
Method in brief: as §4

[8] = Quantitative High-Throughput drug screen in 47 multiple myeloma cell lines against the NCATS MIPE library collection: MM1S_ATCC cell viability assay (AID 1918980); note: nearly all actives have a fitted effect of over 45% in size
Method in brief: as §4

[9] = Quantitative High-Throughput drug screen in 47 multiple myeloma cell lines against the NCATS MIPE library collection: L363_DSMZ cell viability assay (AID 1918984); settings: L363 myeloma viability, CellTiter-Glo ATP luminescence, 48 h; viability (% of control): at 45.8 µM (top of the series); note: nearly all actives have a fitted effect of over 40% in size
Method in brief: as §4

[10] = Quantitative High-Throughput drug screen in 47 multiple myeloma cell lines against the NCATS MIPE library collection: Karpas25_ECACC cell viability assay (AID 1918968; note: nearly all actives have a fitted effect of over 35% in size)
Method in brief: as §2

[11] = Quantitative High-Throughput drug screen in 47 multiple myeloma cell lines against the NCATS MIPE library collection: KMS26_JCRB cell viability assay (AID 1918975); note: nearly all actives have a fitted effect of over 45% in size
Method in brief: as §3

[12] = Quantitative High-Throughput drug screen in 47 multiple myeloma cell lines against the NCATS MIPE library collection: MOLP8_DSMZ cell viability assay (AID 1918977); note: nearly all actives have a fitted effect of over 45% in size
Method in brief: as §4

[13] = Quantitative High-Throughput drug screen in 47 multiple myeloma cell lines against the NCATS MIPE library collection: NCIH929_DSMZ cell viability assay (AID 1918978); note: nearly all actives have a fitted effect of over 35% in size
Method in brief: as §4

[14] = Quantitative High-Throughput drug screen in 47 multiple myeloma cell lines against the NCATS MIPE library collection: MM1R_ATCC cell viability assay (AID 1918981); note: nearly all actives have a fitted effect of over 35% in size
Method in brief: as §4

[15] = Quantitative High-Throughput drug screen in 47 multiple myeloma cell lines against the NCATS MIPE library collection: LP1_DSMZ cell viability assay (AID 1918982); note: nearly all actives have a fitted effect of over 35% in size
Method in brief: as §4

[16] = Quantitative High-Throughput drug screen in 47 multiple myeloma cell lines against the NCATS MIPE library collection: KMS28PE_JCRB cell viability assay (AID 1918983); note: nearly all actives have a fitted effect of over 35% in size
Method in brief: as §4

[17] = Quantitative High-Throughput drug screen in 47 multiple myeloma cell lines against the NCATS MIPE library collection: KMS34_JCRB cell viability assay (AID 1918985); note: nearly all actives have a fitted effect of over 40% in size
Method in brief: as §4

[18] = Quantitative High-Throughput drug screen in 47 multiple myeloma cell lines against the NCATS MIPE library collection: KMS21BM_JCRB cell viability assay (AID 1918974); settings: ATP luminescence, 48 h; viability: at 45.8 µM (top of the series)
Method in brief: as §2

[19] = Quantitative High-Throughput drug screen in 47 multiple myeloma cell lines against the NCATS MIPE library collection: KMS20_JCRB cell viability assay (AID 1918973); note: nearly all actives have a fitted effect of over 45% in size
Method in brief: as §2
Potency is the fitted concentration of half-maximal effect.

Row | Compound | Potency [1] | Potency [2] | Potency [3] | Potency [4] | Potency [5] | Potency [6] | Potency [7] | Potency [8] | Potency [9] | Potency [10] | Potency [11] | Potency [12] | Potency [13] | Potency [14] | Potency [15] | Potency [16] | Potency [17] | Potency [18] | Potency [19]
1 | O=C1NC(=O)C(=Cc2ccc(-c3ccc(F)cc3O)o2)S1 | 7.43 µM (active) | 20.9 µM (active) | 2.09 µM (active) | 37.2 µM (active) | inactive | 2.96 µM (active) | inactive | 16.6 µM (active) | 0.833 µM (active) |  |  |  |  |  |  |  |  |  | 
2 | CC(C)CNc1ccnc(NCc2csc(-c3ccccc3)n2)n1 | 2.64 µM (active) | 6.62 µM (active) |  | 16.6 µM (active) | 4.69 µM (active) | 5.9 µM (active) |  |  | 1.87 µM (active) | 0.935 µM (active) | 16.6 µM (active) | 20.9 µM (active) | 20.9 µM (active) | 18.7 µM (active) | 11.8 µM (active) |  |  |  | 
3 | COc1ccc2nc3cc(Cl)ccc3c(Nc3cc(CN4CCCC4)c(O)c(CN4CCCC4)c3)c2n1 | 7.43 µM (active) | 18.7 µM (active) |  | 11.8 µM (active) |  | 14.8 µM (active) |  | 20.9 µM (active) | 16.6 µM (active) | 14.8 µM (active) | 16.6 µM (active) | 16.6 µM (active) | 18.7 µM (active) |  | 20.9 µM (active) |  |  |  | 
4 | C[C@@H]1CC=CC=CC=CC=C[C@@H](O[C@@H]2O[C@H](C)[C@@H](O)[C@H](N)[C@H]2O)C[C@@H]2O[C@](O)(C[C@@H](O)C[C@@H]3O[C@@H]3C=CC(=O)O1)C[C@H](O)[C@@H]2C(=O)O | 18.7 µM (active) | 16.6 µM (active) |  | 10.5 µM (active) | inactive | 23.5 µM (active) |  | 20.9 µM (active) |  | 20.9 µM (active) | inactive |  | 16.6 µM (active) | 14.8 µM (active) |  | 14.8 µM (active) | 18.7 µM (active) |  | 
5 | C[C@]12CC[C@@H]3c4ccc(O)cc4CC[C@H]3[C@H]1[C@@H](O)[C@@H](O)[C@H]2O | inactive | inactive | inactive |  |  |  | inactive | 26.4 µM (active) | inactive | 26.4 µM (active) | inactive |  | inactive |  | inactive | inactive | inactive |  | 
6 | Nc1ncnc2c1ncn2[C@@H]1O[C@H](CO)[C@@H](O)[C@@H]1O | 3.32 µM (active) | inactive |  |  | 1.66 µM (active) |  |  | 0.743 µM (active) | 1.05 µM (active) | 5.26 µM (active) | 16.6 µM (active) |  | 8.33 µM (active) |  |  |  | 18.7 µM (active) | 209 nM (active) | 
7 | COc1ccc(C=CC(=O)Nc2ccccc2C(=O)O)cc1OC | 0.0019 µM (active) | inactive | inactive |  | inactive |  | inactive | 11.8 µM (active) |  | inactive |  | inactive | inactive |  |  | inactive | inactive |  | 
8 | COc1ccc2cc1Oc1ccc(cc1)C[C@H]1c3cc(c(OC)cc3CCN1C)Oc1c(OC)c(OC)cc3c1[C@H](C2)N(C)CC3 | 18.7 µM (active) | 20.9 µM (active) |  | 13.2 µM (active) | 4.69 µM (active) |  | 18.7 µM (active) |  | 5.9 µM (active) | 20.9 µM (active) | 14.8 µM (active) |  | 20.9 µM (active) | 13.2 µM (active) |  | 14.8 µM (active) | 14.8 µM (active) |  | 
9 | CC[C@H](CC#N)OC(=O)N[C@@H](C)c1cccc(NC(=O)Nc2ccc(-c3cnco3)c(OC)c2)c1 | 1.05 µM (active) | 1.66 µM (active) | 14.8 µM (active) | 1.48 µM (active) | 14.8 µM (active) | 20.9 µM (active) |  | 1.18 µM (active) | 18.7 µM (active) |  | 20.9 µM (active) |  |  |  |  | 1.18 µM (active) |  |  | 
10 | CN(C)N=Nc1nc[nH]c1C(N)=O | 2.64 µM (active) | inactive |  | inactive | 0.166 µM (active) |  | inactive | inactive |  | inactive | 20.9 µM (active) |  | inactive |  | inactive | inactive | inactive |  | 
11 | NC(=O)c1noc([C@H](CCCC2CCCCC2)CC(=O)NO)n1 | 14.8 µM (active) | 16.6 µM (active) |  | 7.43 µM (active) |  | 16.6 µM (active) |  | 16.6 µM (active) | inactive | 14.8 µM (active) | 11.8 µM (active) |  | 14.8 µM (active) |  |  | inactive |  |  | 18.7 µM (active)
12 | Cc1ccccc1-n1c(Cn2nc(-c3cccc(O)c3)c3c(N)ncnc32)nc2cccc(C)c2c1=O | 1.05 µM (active) | 2.64 µM (active) |  | 8.33 µM (active) | 0.935 µM (active) |  |  |  | 2.35 µM (active) | 2.64 µM (active) | 11.8 µM (active) | 5.9 µM (active) | 14.8 µM (active) | 9.35 µM (active) | 11.8 µM (active) | 9.35 µM (active) | 3.32 µM (active) |  | 
13 | CC(C)c1onc(-c2c(Cl)cccc2Cl)c1COc1ccc(C=Cc2cccc(C(=O)O)c2)c(Cl)c1 | inactive | inactive | inactive |  | inactive | 20.9 µM (active) | inactive | 18.7 µM (active) |  |  |  | inactive | inactive | 0.148 µM (active) | inactive |  | inactive |  | 
